Measurements: PubChem BioAssay
Several values for one entry are separate records, joined by “and”; a condition that tells them apart may be missing. Equal values may be shown once. Activity calls are given as the source filed them.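 Rule for the calls, unless noted: active = thallium flux through the channel raised or lowered by more than 3 SD from vehicle-only wells, actives on both sides; inactive = the rest.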

Legend:
[1] = system: Hepatitis C virus NS3 helicase; assay: HCV NS3 helicase inhibitors, primary screen, biochemical, fluorescence polarization, NIH Clinical Collection (AID 743270; call rule not given here); settings: NS3 helicase binding to Cy5-dT15 DNA, stronger effect = higher value, concentration not given here
[2] = target: Single-stranded DNA-binding protein (Escherichia coli (strain K12)) (UniProt P0AGE0); assay: E. coli SSB displacement from DNA, counter-screen for HCV NS3 helicase inhibitor project, biochemical, fluorescence polarization, NIH Clinical Collection (AID 743271; in the data active = inhibition above about 28%); settings: stronger effect = higher value, concentration not given here
[3] = fluorescence interference in NS3h assay format, artefact control for HCV NS3 helicase inhibitor project, biochemical, NIH Clinical Collection (AID 743272; call rule not given here;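 note: HCV NS3 helicase with a Cy5 labelled single stranded DNA probe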); settings: fluorescence interference counterscreen, stronger effect = lower value
[4] = stimulators of nuclear beta-catenin in C2C12, primary screen, imaging, WNT3A-conditioned medium, mouse C2C12, NPC library (AID 1117326; in the data active = nuclear beta-catenin stimulation mostly above about 4.2%, no sharp cut-off; inactive = mostly below about 10%); settings: stronger effect = higher value
[5] = stimulators of insulin release from INS-1E, primary screen, cell-based, 5 mM glucose, NPC library (AID 1117329;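 active = compound raises insulin release from rat beta cells at 5 mM glucose, no numeric limit stated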); settings: rat INS-1E insulin secretion, at 10 µM, stronger effect = higher value
[6] = growth inhibition of GSK3B-pretreated HCT116 cells – cell-based, CellTiter-Glo, 0.2 to 20 µM (AID 1117336;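 active = compounds lowering colon cancer cell viability after pretreatment blocking the GSK3B kinase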); settings: HCT116 viability after GSK3B inhibitor, at 20 µM, stronger effect = higher value
[7] = inhibition of endothelial tube formation, primary screen, imaging, VEGF stimulated, CD31 staining, tube area, NPC library (AID 1117340;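 active = compound that reduces growth-factor-driven endothelial tube area in a mixed cell culture, no cutoff stated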); settings: VEGF-stimulated ADSC/ECFC co-culture, at 10 µM, stronger effect = higher value
[8] = glucagon-like peptide 1 release enhancers, primary assay, NCI-H716 cell line, NPC library (AID 1117341;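 active = compound raises GLP1 secretion from the human gut endocrine cells, with no numeric limit stated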); settings: NCI-H716 cells, at 10 µM, stronger effect = higher value
[9] = HCT116 colon cancer cell growth inhibition, primary screen, CellTiter-Glo luminescence, NPC library (AID 1117342;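 active = compounds that lower survival of HCT116 colon cancer cells in the luminescence readout, no numeric limit stated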); settings: at 20 µM (top of the series)
[10] = CellTiter-Glo luminescent readout of SW480 viability loss, NPC library primary (AID 1117343;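 active = compounds that lower viability of the colon cancer cells in the luminescence readout, with no numeric limit stated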); settings: CellTiter-Glo luminescence; at 20 µM (top of the series)
[11] = decreased DLD-1 cellular survival, CellTiter-Glo luminescent readout, NPC compound collection, primary HTS (AID 1117346;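 active = compounds that lower survival of DLD-1 colon cancer cells in the luminescence readout, no cutoff given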); settings: DLD-1 viability, CellTiter-Glo luminescence; at 20 µM (top of the series)
[12] = target: 6-phosphogluconate dehydrogenase, decarboxylating (Homo sapiens) (UniProt P52209); assay: 6PGD enzyme inhibitors, primary screen, biochemical, human, recombinant enzyme, NADPH absorbance (AID 1159550;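 active = at least 20% inhibition of 6-phosphogluconate dehydrogenase activity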); settings: recombinant 6PGD, NADPH absorbance 341 nm; at 10 µM; stronger effect = higher value
Chain of 6-phosphogluconate dehydrogenase, decarboxylating (Homo sapiens) (P52209 whole entry, looked up): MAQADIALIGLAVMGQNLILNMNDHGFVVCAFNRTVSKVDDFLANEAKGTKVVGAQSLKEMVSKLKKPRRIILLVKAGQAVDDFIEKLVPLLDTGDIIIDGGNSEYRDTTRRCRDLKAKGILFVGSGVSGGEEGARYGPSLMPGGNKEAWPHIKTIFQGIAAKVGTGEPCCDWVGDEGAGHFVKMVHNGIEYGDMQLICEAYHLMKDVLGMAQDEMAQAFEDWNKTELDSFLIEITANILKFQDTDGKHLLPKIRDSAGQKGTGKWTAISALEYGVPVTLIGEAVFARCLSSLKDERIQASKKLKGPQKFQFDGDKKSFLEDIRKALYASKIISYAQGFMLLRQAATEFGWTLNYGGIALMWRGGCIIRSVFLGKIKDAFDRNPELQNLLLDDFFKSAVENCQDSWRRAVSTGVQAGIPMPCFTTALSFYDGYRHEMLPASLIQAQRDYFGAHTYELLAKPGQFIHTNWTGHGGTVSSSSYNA

[13] = sensitizers of A549 cells to miR-34 induction, primary screen, imaging, A549 dox-inducible miR-34, nuclei and caspase counts (AID 1347080;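 active = compounds whose cell count with miR-34 switched on is under 0.7 times the count with it off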); settings: A549 miR-34 inducible, Hoechst nuclei count, 48 h
[14] = survival rescue of mitochondrial mutant cells in low glucose, primary screen, MELAS cybrids, Rieske KO mouse fibroblasts, CellTiter-Glo (AID 1508586;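 active = mean z-score across replicates of 1.96 or higher in either the MELAS or the Rieske mutant cell line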;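 note: z relative to plate mean and SD of compound and empty wells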)
[15] = target: NAD(+) hydrolase SARM1 (Homo sapiens) (UniProt Q6SZW1); assay: SARM1 TIR NADase inhibitors, cell lysate, NAD-Glo luminescence (AID 1508614;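 active = compound whose remaining NAD level is above about 45 nM, limit read from the data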;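 note: higher remaining NAD means stronger inhibition of SARM1 NADase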); settings: SAM-TIR HEK293T lysate NADase, at 1 µM, stronger effect = higher value
Chain of NAD(+) hydrolase SARM1 (Homo sapiens) (Q6SZW1 whole entry, looked up, the tested form may be a part): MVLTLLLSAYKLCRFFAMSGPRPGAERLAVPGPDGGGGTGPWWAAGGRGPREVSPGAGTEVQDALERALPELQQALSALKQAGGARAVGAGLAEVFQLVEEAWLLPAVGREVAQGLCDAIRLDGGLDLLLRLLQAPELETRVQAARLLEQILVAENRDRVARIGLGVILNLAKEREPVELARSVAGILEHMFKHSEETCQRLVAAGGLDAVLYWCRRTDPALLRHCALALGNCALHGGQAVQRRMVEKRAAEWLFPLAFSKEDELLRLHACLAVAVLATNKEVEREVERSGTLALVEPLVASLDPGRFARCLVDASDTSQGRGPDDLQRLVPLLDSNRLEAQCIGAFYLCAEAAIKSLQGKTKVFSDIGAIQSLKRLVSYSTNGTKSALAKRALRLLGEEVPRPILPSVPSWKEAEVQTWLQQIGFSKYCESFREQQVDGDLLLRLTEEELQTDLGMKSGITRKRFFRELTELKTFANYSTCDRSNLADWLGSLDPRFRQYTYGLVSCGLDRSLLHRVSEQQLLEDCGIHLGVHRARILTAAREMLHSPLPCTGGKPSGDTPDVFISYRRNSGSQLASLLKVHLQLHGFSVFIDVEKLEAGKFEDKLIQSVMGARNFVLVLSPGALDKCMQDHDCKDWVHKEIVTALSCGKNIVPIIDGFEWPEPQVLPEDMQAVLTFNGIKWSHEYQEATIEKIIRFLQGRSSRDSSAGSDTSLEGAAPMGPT

[16] = target: Mitogen-activated protein kinase 7 (Homo sapiens) (UniProt Q13164); assay: ERK5 transactivation activators in reporter cells, primary screen, cell-based, HTS (AID 1508626;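 active = luciferase signal above three times the same-plate solvent-only control wells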;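 note: luciferase driven by Gal4-ERK5 fusion binding five Gal4 sites before minimal TATA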); settings: HeLa Gal4-ERK5 transactivation, 18 h, at 5 µM, stronger effect = higher value
Chain of Mitogen-activated protein kinase 7 (Homo sapiens) (Q13164 whole entry, looked up, the tested form may be a part): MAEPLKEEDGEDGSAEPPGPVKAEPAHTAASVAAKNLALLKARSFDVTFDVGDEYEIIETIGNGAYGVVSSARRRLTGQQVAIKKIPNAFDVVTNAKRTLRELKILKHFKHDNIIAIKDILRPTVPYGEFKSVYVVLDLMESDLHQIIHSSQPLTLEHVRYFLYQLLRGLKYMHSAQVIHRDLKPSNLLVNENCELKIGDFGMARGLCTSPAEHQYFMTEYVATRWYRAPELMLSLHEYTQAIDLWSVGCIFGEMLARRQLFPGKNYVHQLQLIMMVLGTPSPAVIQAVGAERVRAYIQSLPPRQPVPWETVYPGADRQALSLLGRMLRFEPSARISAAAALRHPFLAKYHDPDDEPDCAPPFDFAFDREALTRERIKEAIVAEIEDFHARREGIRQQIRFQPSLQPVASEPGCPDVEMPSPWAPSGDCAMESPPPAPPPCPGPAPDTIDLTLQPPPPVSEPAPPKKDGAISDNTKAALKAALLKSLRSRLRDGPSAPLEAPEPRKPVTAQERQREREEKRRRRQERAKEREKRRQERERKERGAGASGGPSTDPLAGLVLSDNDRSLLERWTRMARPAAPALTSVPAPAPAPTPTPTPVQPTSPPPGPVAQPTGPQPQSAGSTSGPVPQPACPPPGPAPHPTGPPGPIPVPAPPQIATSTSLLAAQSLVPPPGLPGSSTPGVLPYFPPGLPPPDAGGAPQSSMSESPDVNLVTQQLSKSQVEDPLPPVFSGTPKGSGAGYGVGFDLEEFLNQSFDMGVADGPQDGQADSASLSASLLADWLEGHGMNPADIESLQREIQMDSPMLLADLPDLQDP

F380Y = assay: modulators of BK channel variants, profiling panel, selectivity assay, cell-based, U2OS BacMam, thallium flux, beta subunits (AID 1259406); settings: at 30 µM;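 note: initial slope of Thallos dye fluorescence rise after thallium is added; log ratio against the mean of 0.3% DMSO vehicle wells on the same plate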
F380Y/beta2Delta = assay: as above; settings: at 30 µM
[17] = target: Calcium-activated potassium channel subunit alpha-1 (Homo sapiens) + Leucine-rich repeat-containing protein 26 (Homo sapiens) (UniProt Q12791+Q2I0M4); assay: as above; settings: F380Y/Slo1WT/gamma1, at 30 µM
Chain of Calcium-activated potassium channel subunit alpha-1 (Homo sapiens) + Leucine-rich repeat-containing protein 26 (Homo sapiens) (Q2I0M4 whole entry, looked up, one chain of several): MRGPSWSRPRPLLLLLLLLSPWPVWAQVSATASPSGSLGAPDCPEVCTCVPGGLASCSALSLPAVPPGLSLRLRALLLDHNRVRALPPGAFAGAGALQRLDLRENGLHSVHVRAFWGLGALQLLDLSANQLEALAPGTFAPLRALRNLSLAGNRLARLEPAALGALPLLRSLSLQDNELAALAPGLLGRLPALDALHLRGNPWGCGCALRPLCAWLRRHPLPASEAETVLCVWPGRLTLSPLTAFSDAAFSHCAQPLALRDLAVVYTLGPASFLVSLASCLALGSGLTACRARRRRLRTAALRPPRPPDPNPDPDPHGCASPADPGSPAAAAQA

[18] = differential killing of epithelial or mesenchymal cells, primary screen, imaging, PC-3E GFP, TEM4-18 mCherry, co-culture (AID 1345086;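 active = compounds killing one labelled cell type while sparing the other, by normalised counts and ratio limits, not self-fluorescent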;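 note: cells exposed to compound for 72 h before imaging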;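 for red/green cell ratio (normalised): normalised mesenchymal count divided by normalised epithelial count so high means epithelial killing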); settings: imaging cell counts, at 1 µM
[19] = stronger effect = lower value, cell number ratio, induced over uninduced
[20] = measured here: relative caspase fold change +Dox/-Dox
[21] = measured here: total cells with miR-34 induction, stronger effect = lower value
[22] = measured here: total cells without miR-34 induction
[23] = MELAS cybrid survival, CellTiter-Glo 48 h, stronger effect = higher value
[24] = Rieske KO mouse fibroblast survival, CellTiter-Glo 72 h

C[C@H](CCC(=O)O)[C@H]1CC[C@H]2[C@@H]3C(=O)C[C@@H]4CC(=O)CC[C@]4(C)[C@H]3CC(=O)[C@]12C
0%: nuclear beta-catenin stimulation ([4]; stimulation, at 2 µM)
1.51: fold change [13, 20]
0.185: z-score [14, 24]
9210: cell count [13, 21]
inactive: inhibition [1] 3.28% | inhibition [2] 2.76% | fluorescence ratio [3] 0.9 | nuclear beta-catenin stimulation ([4]; at 10 µM) -0.3% | insulin secretion stimulation [5] 1.3% | viability decrease [6] -1% | tube area decrease [7] 15.1% | GLP1 secretion stimulation [8] 0.2% | inhibition of viability [9] -5.2% | viability decrease (inhibition) [10] 5.6% | viability decrease (inhibition) [11] -16% | inhibition [12] -0.558% and -4.79% | fold change [13, 19] 0.903 | z-score [14, 23] 1.02 | remaining NAD [15] 10 nM | luciferase signal [16] 100 AU and 64 AU | log fold change Tl+ flux (F380Y) -0.0147 | log fold change Tl+ flux (F380Y/beta2Delta) 0.00244 | log fold change Tl+ flux [17] -0.0617
10200: cell count [13, 22]

CC[C@H](C)C(=O)O[C@H]1C[C@H](O)C=C2C=C[C@H](C)[C@H](CC[C@@H](O)C[C@@H](O)CC(=O)O)[C@H]21
inactive: inhibition [1] -3.56% | inhibition [2] -3.18% | fluorescence ratio [3] 1 | nuclear beta-catenin stimulation ([4]; at 10 µM) -0.7% | insulin secretion stimulation [5] 0.2% | viability decrease [6] -15.6% | tube area decrease [7] 22% | GLP1 secretion stimulation [8] -3.6% | inhibition of viability [9] 12.4% | viability decrease (inhibition) [10] 2.3% | viability decrease (inhibition) [11] 5.1% | inhibition [12] -4.46% | fold change [13, 19] 0.972 | z-score [14, 23] -0.583 | remaining NAD [15] 10 nM | luciferase signal [16] 36 AU | log fold change Tl+ flux (F380Y) -0.00852 | log fold change Tl+ flux (F380Y/beta2Delta) -0.0757 | log fold change Tl+ flux [17] 0.00396
-0.3%: nuclear beta-catenin stimulation ([4]; stimulation, at 2 µM)
9270: cell count [13, 22]
-1.06: z-score [14, 24]
0.983: fold change [13, 20]
9020: cell count [13, 21]

COc1ccc2cc(CCC(C)=O)ccc2c1
1.27: normalised cell number ([18]; measured here: mesenchymal TEM4-18 mCherry cell survival)
3.7%: nuclear beta-catenin stimulation ([4]; stimulation, at 2 µM)
active: viability decrease (inhibition) [11] -3.8% | log fold change Tl+ flux (F380Y) -0.158 | log fold change Tl+ flux (F380Y/beta2Delta) -0.0818
1.12: normalised cell number ([18]; measured here: epithelial PC-3E GFP cell survival)
inactive: inhibition [1] -1.36% | inhibition [2] 1.05% | fluorescence ratio [3] 0.99 | nuclear beta-catenin stimulation ([4]; at 10 µM) 5.3% | insulin secretion stimulation [5] 1.5% | viability decrease [6] -7.2% | tube area decrease [7] -5.2% | GLP1 secretion stimulation [8] 0.4% | inhibition of viability [9] -6.2% | viability decrease (inhibition) [10] 4.5% | inhibition [12] -24.5% | red/green cell ratio (normalised) ([18]; actives lie on both sides, counts scaled to control wells, 1 = unselective) 1.14 | z-score [14, 23] -0.0447 and 0.0297 and 0.548 | remaining NAD [15] 10 nM | luciferase signal [16] 92 AU | log fold change Tl+ flux [17] -0.0634
-0.132 and -0.0567 and -0.121: z-score [14, 24]
